# In PubChem BioAssay AID652017 (The Scripps Research Institute Molecular Screening Center, 2013):
# The campaign covered roughly 370,000 compounds. About 3,800 (1%) were called active. Shown is part of a subset that was picked to be rich in actives. A number with no mark means an inactive call. Rule as the data show it: active = activation above about 7.8%; inactive = the rest.
# Experiment: SMARCA2 (BRM) function activators, primary screen, cell-based, luminescence, high throughput (AID 652017);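 also: 0% = vehicle wells and 100% = reference activator wells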
# Settings: MG213 cells, MMTV-luciferase reporter, dexamethasone, overnight; at 9.1 µM; stronger effect = higher value
row,SMILES,activation
1,COc1ccc(C(=O)OCCN2CCN(C3CN(Cc4cn(Cc5ccccc5F)nn4)S(=O)(=O)C3)CC2)cc1OC (stereo unspecified),-1.26%
2,CCCCOCCCNC(=O)C[C@H]1C[C@@]2(C(=O)OC)C(=C[C@H](COCc3ccccc3)O[C@@H]2C)N(Cc2cccc3ccccc23)C1=O,-2.77%
3,CCOc1cc(NC(=S)NCCCOC)c(OCC)cc1NC(=O)c1ccco1,9.88% (active)
4,Cc1cc(NC(=O)[C@H](C)NC(=O)c2ccco2)ccc1Br,-1.37%
5,CCOc1ccc(OCc2cccc(C(=O)N(CC)CC)c2)cc1,6.12%
6,Clc1ccc(-n2c(COc3ccccc3)nnc2SCc2nc3ccccc3[nH]2)cc1,-4.61%
7,C=CCN1C(=O)[C@H](CC(=O)N2CCN(C(=O)OCC)CC2)[C@@]2(C(=O)OCC)CCCC=C12,-0.21%
8,CCn1c(SCC(C)=O)nc2sc3c(c2c1=O)CCCC3,-0.23%
9,C=CCn1c(=O)c2ccccc2n2c(SCC(=O)N3CCCc4ccccc43)nnc12,1.43%
10,C=CC[C@]12C[C@@]3(O[C@H](c4ccc(C(F)(F)F)cc4)N=C3C[C@H](c3ccc(OC)cc3)[C@H]1C)N(C1CCN(Cc3ccccc3)CC1)C2=O,-1.14%
11,Cc1ccc(C(=O)NNC(=O)c2cccs2)cc1,9.31% (active)
12,C=CCN1C(C(=O)OC)CN(Cc2cn(Cc3ccccc3)nn2)CCS1(=O)=O (stereo unspecified),1.74%
13,O=C(NCc1cccs1)C1CCCN(S(=O)(=O)c2ccc([N+](=O)[O-])cc2)C1 (stereo unspecified),0.22%
14,O=c1c2c(nc3n1CCCCC3)sc1c(O)cccc12,10.3% (active)
15,COC(=O)C[C@H]1CC[C@H]2[C@H](COc3ccc(NC(=O)C4CC4)cc3C(=O)N2C)O1,-0.29%
16,CCOC(=O)[C@]12CCCC=C1N(Cc1ccc(OC)cc1)C(=O)[C@@H]2CC(=O)N1CCOCC1,1.91%
17,CC1=CC(=O)C=CC1(C)C(Cl)(Cl)Cl (stereo unspecified),-0.07%
18,Cc1cc(C(=O)NN=C/C=C/c2ccco2)n[nH]1,-4.94%
19,COc1ccnc(C(=O)N2CCC(Oc3cccnc3)CC2)c1,3.85%
20,Cc1ccc(S(=O)(=O)N2CCC(C(=O)N3CCCCCCC3)CC2)cc1,-3.84%
21,COc1ccc(CNS(=O)(=O)c2ccc(NC(=O)N3CCCCC3)cc2)cc1,-3.18%
22,O=C(CSc1nc2ccccc2[nH]1)c1cccs1,8.32% (active)
23,COc1ccc(C(CNC(=O)c2ccc(S(=O)(=O)Nc3ccccc3F)cc2)N(C)C)cc1 (stereo unspecified),8.4% (active)

row,SMILES,activation
1,CCCCN(C)Cc1c(C)[nH]c2ccc(Cl)cc2c1=O,-3.5%
2,O=C1Oc2ccccc2C(=O)/C1=C/c1ccccc1O,1.29%
3,N#Cc1ccccc1OC[C@@H](O)CN1CCC(C(O)(c2ccccc2)c2ccccc2)CC1,-4.74%
4,S=C(NCCC1=CCCCC1)Nc1ccccc1,2.03%
5,Cn1nnnc1NCc1ccc(Cl)c(Cl)c1,-0.94%
6,CCOC(=O)c1sc(/N=C/Nc2nc(C)c(C(=O)OCC)s2)nc1C,-0.22%
7,COC(=O)[C@]12C[C@H](CC(=O)NCc3ccccc3)C(=O)N(CCC3=CCCCC3)C1=C[C@H](C(C)C)O[C@@H]2C1CC1,0.2%
8,COc1ccc(C(=O)N/N=c2\oc3ccccc3cc2C(N)=O)cc1,9.22% (active)
9,CCCCn1nnnc1C(c1ccccc1)N1CCN(c2ccccc2OC)CC1 (stereo unspecified),-1.13%
10,CCCCNC(=O)C[C@H]1C(=O)N(Cc2ccc(OC)cc2)C2=CCCC[C@@]21C(=O)OCC,-1.43%
11,Cc1ccc(NC(=O)c2cc(C)nn2-c2ccccc2)c(C)c1,-4.44%
12,COC(=O)[C@]12C[C@H](CC(=O)N3CCOCC3)C(=O)N(Cc3ccc(Cl)cc3Cl)C1=C[C@H](C(C)C)O[C@@H]2C1CC1,-2.82%
13,O=C1Cc2cc(S(=O)(=O)Nc3cccc(F)c3)ccc2N1,9.16% (active)
14,O=C(Nc1cccc2c1CCCC2)c1ccc(F)cc1,-0.7%
15,COc1ccc(-n2c(COc3ccccc3)nnc2SCC(=O)Nc2ccc3c(c2)OCO3)cc1,-4.96%
16,Cc1ccc(-c2nnc(SCC(=O)Nc3ccc(Oc4ccccc4)cc3)n2Cc2ccco2)cc1,-4.83%
17,CCCc1cc(=O)oc2c(C)c(OC(C)C(=O)NCC(O)c3ccccc3)ccc12 (stereo unspecified),-0.91%
18,O=C(NC1CCCC1)C(=O)c1c[nH]c2ccccc12,10.3% (active)
19,Cc1cc(NC(=O)CSCc2nc(-c3cccc(Cl)c3)oc2C)no1,-4.35%
20,CC(=O)Nc1ccc(Nc2c3ccccc3nc3ccccc23)cc1,8.59% (active)
21,O=C(CCS(=O)(=O)c1ccccc1)Nc1ccc(Cl)c(Cl)c1,1.57%
22,CCC(C)c1ccc(NC(=S)N2CCCC2)cc1 (stereo unspecified),-0.97%
23,CCOC(=O)c1c(C)[nH]c(C2=NNC(=NC(C)COC)SC2)c1C (stereo unspecified),10.5% (active)

row,SMILES,activation
1,COCC(=O)N1CCCC(C(=O)c2ccc(C(F)(F)F)cc2)C1 (stereo unspecified),-2.48%
2,c1csc(-c2nnc(SCc3nc4ccccc4[nH]3)o2)c1,-0.75%
3,CC(C)(C)n1nc(C2CC2)c(Br)c1NC(=O)c1ccccc1F,-3.81%
4,Cc1ccc(Nc2nc(Cl)c(C=O)s2)cc1,8.44% (active)
5,NC1=NN(c2cccc(C(=O)O)c2)C(=O)C1,-1.73%
6,Cc1ccc(F)c(NC(=O)CCOc2ccccc2C)c1,-0.21%
7,Cc1cc(Cl)ccc1C(=O)C1CCCN(C(=O)c2ccc3c(c2)OCO3)C1 (stereo unspecified),0.89%
8,CN(CC(=O)Nc1cccc(F)c1)C(=O)C1CSC2(C)CCC(=O)N12 (stereo unspecified),-0.29%
9,CC1(C)CC(=O)C=C(NCCN2CCNCC2)C1,-1.09%
10,Cc1ccc(Cn2cc(CN3[C@@H](CC(C)C)COc4ccc(Cl)cc4S3(=O)=O)nn2)cc1,0.91%
11,O=C(CCCc1ccccc1)NCc1ccccc1,8.27% (active)
12,COC(=O)[C@H](C(C)C)N(CCc1cn(Cc2ccccc2)nn1)S(=O)(=O)c1ccc(F)cc1Br,-6.28%
13,COc1ccc(CN2C/C(=C/c3ccccc3)N3C(=O)C[C@@H](c4ccccc4)N=C23)c(OC)c1,-4.07%
14,COC(=O)[C@]12C[C@H](CC(=O)NCc3cccc4ccccc34)C(=O)N(CCc3ccc(OC)c(OC)c3)C1=C[C@H](C1CCCC1)O[C@@H]2C,-1.03%
15,COc1ccc(CC2c3cc(OC)c(OC)cc3CC[N+]2(C)CCC(=O)OCCCCCOC(=O)CC[N+]2(C)CCc3cc(OC)c(OC)cc3C2Cc2ccc(OC)c(OC)c2)cc1OC (stereo unspecified),11.4% (active)
16,Cc1ccccc1-n1cc(CNC(=O)CC2C(=O)NCCN2C/C=C/c2ccccc2)cn1 (stereo unspecified),-1.02%
17,C=CCN1C(=O)[C@@H](CC(=O)N2CCN(C(=O)c3ccco3)CC2)[C@]2(C(=O)OC)CCCCC=C12,-3.14%
18,CC(=O)Nc1ccc(S(=O)(=O)N2CCN(c3ccc([N+](=O)[O-])c(NCCN4CCOCC4)c3)CC2)cc1,-2.48%
19,O=C(CSc1nnc(COc2ccccc2)n1-c1ccc(Cl)cc1)Nc1ccc2c(c1)OCO2,-6.63%
20,O=C(CSc1nc2ccccc2n1Cc1ccccc1Cl)N/N=C\c1c[nH]c2ccccc12,-4.04%
21,Cn1nccc1/C=N\NC(=O)c1ccc(Cl)cc1,-0.88%
22,COc1ccc(CN2CCOC2=O)cc1OC,-2.13%
23,C=CCN1[C@@H](Cc2ccccc2)COc2cccc(N3CCSCC3)c2S1(=O)=O,-1.33%

row,SMILES,activation
1,CCOC(=O)CCCNC(=O)COC(=O)c1cc(Br)c(Br)s1,-1.12%
2,COC(=O)c1ccc(/C=N/N2C(C)CCCC2C)cc1 (stereo unspecified),-1.42%
3,O=S1(=O)c2ccc(Br)cc2OC[C@@H](Cc2ccccc2)N1Cc1cn(Cc2ccco2)nn1,-0.61%
4,COc1ccccc1Cc1c(-c2ccc(Cl)cc2)nc2ccc(Cl)cn12,4.42%
5,CCCN1C(=O)C(Cc2nc3ccccc3c(=O)n2-c2ccccc2)c2cc(C)ccc21 (stereo unspecified),8.92% (active)
6,COc1ccc(-c2cc(NC=O)c3ncc(-c4cccc(C(=O)N(C)C)c4)n3c2)c(OC)c1,-4.41%
7,Cc1nc(N)sc1N=Nc1c(C)n(C)n(-c2ccccc2)c1=O,-4.59%
8,COc1ccc(N(CC(=O)Nc2ccc(C)cc2C)S(=O)(=O)c2ccccc2[N+](=O)[O-])c(OC)c1,-0.94%
9,COC(=O)c1ccc(NCc2cc(O)ccc2O)cc1,8.39% (active)
10,CCOc1ccccc1NC(=O)C12CC3CC(C1)CC(c1ccc(C)cc1)(C3)C2,-1.92%
11,COc1cccc(NC(=O)CSc2nnc(-c3cccnc3)o2)c1,-0.51%
12,CCCn1c(=O)c2ccccc2n2c(SCC(=O)/C(C#N)=C(\C)N)nnc12,9.35% (active)
13,COc1ccccc1C1=Nc2cccc3cccc(c23)N1,8.11% (active)
14,CC(C)CC1NC(=O)c2cc(Cl)ccc2-n2c1nc1ccccc1c2=O (stereo unspecified),-0.02%
15,O=C(CCCCCN1C(=O)C2C3C=CC(C3)C2C1=O)Nc1ccccc1 (stereo unspecified),-2.37%
16,COCn1c(COc2ccccc2)nc2ccccc21,9.21% (active)
17,CCn1c2ccccc2c2cc(NC(=O)CSc3nnc(-c4ccccc4)n3-c3ccc(C)cc3)ccc21,-2.83%
18,CC(=O)O[C@@]1(C(C)=O)CCC2[C@H]3C=C(C)C4=CC(=O)CC[C@@]4(C)C3CC[C@]21C (stereo partly specified),-9.82%
19,Cc1ccc(NC(=O)C(=O)NCc2ccc(/C=N/NC(=O)c3c(C)nc4cc(C)ccn34)o2)cc1,-0.59%
20,CC(CCN1CCC(C(O)(c2ccccc2)c2ccccc2)CC1)Oc1ccc([N+](=O)[O-])cc1Cl (stereo unspecified),5.01%
21,Brc1ccc2nc(-c3ccccc3)c(Cc3ccccc3)n2c1,3.02%
22,Cc1cccc(C(=O)N2CCN(S(=O)(=O)N3CCCCC3)CC2)c1,3.31%
